The nature of test [1]: small molecules captured by biotinylated probe aFSTL3 – biochemical, small-molecule microarray, fluorescence 635/667, stem cell growth factor project, primary screen (AID 1064).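 Also: measures binding of the biotinylated anti-FSTL3 antibody to printed compounds.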 The conditions noted are these: higher = more signal.
A short description of test [2]: binders from COS7 lysate, DM2A8 probe, primary screen, torsin A project, cell lysate, small-molecule microarray, fluorescence 635/667 (AID 1065). The conditions noted are these: higher = more signal, COS7 lysate expressing mutant human TOR1A.
Test [3] can be described thus: small molecules captured by biotinylated probe aFGF2 – biochemical, small-molecule microarray, fluorescence 635/667, stem cell growth factor project, primary screen (AID 1067).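 Also: measures binding of biotinylated aFGF2 protein to printed compounds on slides; z-score merges feature fluorescence and signal-to-noise across triplicate slides.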 The following applies: higher = more signal.
The nature of test [4]: small molecules captured by biotinylated probe aFGF10 – biochemical, small-molecule microarray, fluorescence 635/667, stem cell growth factor project, primary screen (AID 1071).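 Also: score merges 667 nm spot intensity and signal to noise from triplicate slides.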 The following applies: higher = more signal.
Test [5] deals with Neurogenic locus notch homolog protein 2 (Homo sapiens) (UniProt Q04721). Nature of the test: small molecules binding Notch2 protein – biochemical, small-molecule microarray, 635 nm fluorescence, stem cell growth factors, primary screen (AID 1073). The following applies: higher = more signal.
Sequence of Neurogenic locus notch homolog protein 2 (Homo sapiens) (Q04721 whole entry, looked up, canonical isoform): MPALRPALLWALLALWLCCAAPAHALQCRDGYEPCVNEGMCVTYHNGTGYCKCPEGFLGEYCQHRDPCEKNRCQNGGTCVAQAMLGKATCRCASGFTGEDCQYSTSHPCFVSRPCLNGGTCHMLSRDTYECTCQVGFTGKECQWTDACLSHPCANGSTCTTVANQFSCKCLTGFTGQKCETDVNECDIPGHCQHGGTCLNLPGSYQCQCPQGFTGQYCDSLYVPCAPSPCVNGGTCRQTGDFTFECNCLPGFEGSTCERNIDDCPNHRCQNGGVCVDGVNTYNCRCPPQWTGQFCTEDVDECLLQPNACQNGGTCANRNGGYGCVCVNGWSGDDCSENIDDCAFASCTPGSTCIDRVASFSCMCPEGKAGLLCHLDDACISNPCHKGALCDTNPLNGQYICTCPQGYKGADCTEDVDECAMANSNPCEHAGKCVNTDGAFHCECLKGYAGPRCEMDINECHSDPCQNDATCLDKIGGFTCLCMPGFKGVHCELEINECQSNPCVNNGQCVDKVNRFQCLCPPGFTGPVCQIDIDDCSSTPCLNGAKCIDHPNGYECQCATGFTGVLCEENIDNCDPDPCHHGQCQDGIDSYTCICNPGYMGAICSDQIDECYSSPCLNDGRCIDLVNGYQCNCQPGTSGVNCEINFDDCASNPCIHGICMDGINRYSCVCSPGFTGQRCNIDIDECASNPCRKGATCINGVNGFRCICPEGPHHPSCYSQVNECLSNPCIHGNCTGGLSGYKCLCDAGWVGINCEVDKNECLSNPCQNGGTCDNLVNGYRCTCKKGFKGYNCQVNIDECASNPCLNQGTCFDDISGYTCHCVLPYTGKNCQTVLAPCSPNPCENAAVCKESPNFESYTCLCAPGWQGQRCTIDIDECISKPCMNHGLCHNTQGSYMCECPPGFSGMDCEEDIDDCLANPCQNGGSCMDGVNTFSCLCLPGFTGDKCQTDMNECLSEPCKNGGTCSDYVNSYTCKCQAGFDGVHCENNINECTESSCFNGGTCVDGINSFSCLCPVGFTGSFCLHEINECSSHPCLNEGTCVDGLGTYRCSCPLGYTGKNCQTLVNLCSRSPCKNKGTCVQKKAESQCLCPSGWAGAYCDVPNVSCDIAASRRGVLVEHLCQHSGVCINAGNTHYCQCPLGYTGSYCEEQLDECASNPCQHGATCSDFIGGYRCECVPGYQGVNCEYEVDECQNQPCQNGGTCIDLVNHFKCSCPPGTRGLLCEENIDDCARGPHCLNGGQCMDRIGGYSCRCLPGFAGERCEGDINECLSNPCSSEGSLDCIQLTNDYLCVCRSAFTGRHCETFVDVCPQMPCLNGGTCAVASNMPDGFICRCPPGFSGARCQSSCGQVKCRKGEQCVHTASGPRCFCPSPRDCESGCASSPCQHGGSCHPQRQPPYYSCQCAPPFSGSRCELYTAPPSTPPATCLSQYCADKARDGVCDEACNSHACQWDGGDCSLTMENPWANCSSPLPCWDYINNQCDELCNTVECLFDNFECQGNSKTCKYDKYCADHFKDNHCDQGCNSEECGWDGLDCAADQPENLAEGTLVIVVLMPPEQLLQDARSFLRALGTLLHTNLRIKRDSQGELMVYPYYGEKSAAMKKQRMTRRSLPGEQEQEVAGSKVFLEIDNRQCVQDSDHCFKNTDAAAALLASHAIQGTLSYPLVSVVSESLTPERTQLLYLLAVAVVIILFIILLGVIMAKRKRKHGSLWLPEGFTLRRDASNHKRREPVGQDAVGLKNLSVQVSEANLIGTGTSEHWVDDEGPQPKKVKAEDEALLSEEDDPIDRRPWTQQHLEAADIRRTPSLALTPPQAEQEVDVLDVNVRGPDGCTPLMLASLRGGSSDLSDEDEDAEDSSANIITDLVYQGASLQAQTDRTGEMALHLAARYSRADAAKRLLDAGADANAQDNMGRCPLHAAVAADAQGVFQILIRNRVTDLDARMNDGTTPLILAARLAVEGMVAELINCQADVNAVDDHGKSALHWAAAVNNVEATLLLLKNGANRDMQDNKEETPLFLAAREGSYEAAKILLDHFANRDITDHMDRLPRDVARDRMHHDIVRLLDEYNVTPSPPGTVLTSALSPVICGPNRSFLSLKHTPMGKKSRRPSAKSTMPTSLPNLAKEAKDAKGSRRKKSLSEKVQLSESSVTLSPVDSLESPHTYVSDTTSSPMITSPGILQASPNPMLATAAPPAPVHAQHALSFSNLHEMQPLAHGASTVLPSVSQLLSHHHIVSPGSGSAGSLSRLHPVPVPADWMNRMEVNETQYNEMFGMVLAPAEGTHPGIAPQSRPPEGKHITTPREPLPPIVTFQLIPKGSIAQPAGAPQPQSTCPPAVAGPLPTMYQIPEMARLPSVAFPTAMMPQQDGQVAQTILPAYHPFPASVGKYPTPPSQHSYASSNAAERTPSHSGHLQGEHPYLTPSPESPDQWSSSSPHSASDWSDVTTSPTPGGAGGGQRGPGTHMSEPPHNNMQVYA
Test [6] deals with Pro-neuregulin-1, membrane-bound isoform (Homo sapiens) (UniProt Q02297). Kind of test: small molecules binding neuregulin-1 protein – biochemical, small-molecule microarray, fluorescence 635/667, psychiatric disease protein project, primary screen (AID 1075).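 Also: score combines 667 nm spot fluorescence with signal to noise.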 The conditions noted are these: NRG1 binding, 635 nm fluorescence, higher = more signal.
For test [7], the system named is Neuregulin-1 EGF-like domain. Kind of test: small molecules binding NRG1 EGF domain – biochemical, small-molecule microarray, 635 nm fluorescence, primary screen (AID 1081).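 Also: binding of the protein to compounds printed on small-molecule microarray slides.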 The conditions noted are these: higher = more signal.
Test [8] can be described thus: FRG1 expression reporter modulators in myotubes – cell-based, C2C12 myotubes, firefly/Renilla luciferase, luminescence, FRG1 inhibition for FSHD, primary screen (AID 1084). The conditions noted are these: FRG1 promoter luciferase, higher = more signal, called active from +8 up or from −8 down.
Test [9] can be described thus: small molecules captured by biotinylated probe aFST – biochemical, small-molecule microarray, fluorescence 635/667, stem cell growth factor project, primary screen (AID 1086).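 Also: score merges 667 nm fluorescence with signal-to-noise of each printed compound spot.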 The conditions noted are these: higher = more signal.
Test [10] is described as follows: binders of probe aHhip on microarray, primary screen, stem cell growth factor project, biochemical, small-molecule microarray, fluorescence 635/667 (AID 1087).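 Also: score merges spot fluorescence at 667nm with spot signal to noise ratio.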 The following applies: higher = more signal.
The subject of test [11] is PRMT1 (protein arginine N-methyltransferase 1). Nature of the test: small molecules binding arginine methyltransferase PRMT1 – biochemical, small-molecule microarray, 635 nm fluorescence, primary screen (AID 1088).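 Also: binding of Prmt1 protein to compounds spotted on small-molecule microarray slides.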 The conditions noted are these: higher = more signal.
Test [12] is described as follows: growth effects on S. cerevisiae YJM789 – YJM789 clinical isolate, OD600, 24 h, basal, primary screen (AID 1089).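 Also: growth of clinical yeast isolate S. cerevisiae YJM 789 seeded 1000 cells per well; test concentration not given here.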 The following applies: higher = more signal, called active from +8 up or from −8 down.
Test [13] in a line: S. pombe growth modifiers, basal conditions – strain 972, OD600, 24 h, no modulator, primary screen (AID 1090).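 Also: basal condition with compound alone and no growth modifier present; test concentration not given here.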 The following applies: S. pombe 972 growth, higher = more signal, called active from +8 up or from −8 down.
The nature of test [14]: budding yeast growth modifiers under rapamycin – strain BY4716, OD600, 96 h, primary screen (AID 1091). Also: test concentration not given here. The following applies: S. cerevisiae BY4716 + rapamycin, higher = more signal, called active from +8 up or from −8 down.
For test [15], the target named is Torsin-1A-interacting protein 2 (Homo sapiens) (UniProt Q8NFQ8). Nature of the test: small molecules binding lysate-expressed LULL1 – cell lysate, human LULL1 lysate, 635/667 nm fluorescence, primary screen (AID 1092).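 Also: probe is lysate of COS7 cells overexpressing human LULL1; score merges per-feature 667 nm fluorescence with signal-to-noise.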 The following applies: small-molecule microarray, hLULL1 lysate binding, 635 nm fluorescence; higher = more signal.
Test [16] in a line: optical density change of DRC41 E. coli – strain DRC41, OD650, 24 h, E. coli filamentation project, primary screen (AID 1093).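 Also: MC1000 strain lacking acrAB efflux and sulA so SOS filamentation is blocked; test concentration not given here.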 The following applies: E. coli DRC41 growth, higher = more signal, called active from +8 up or from −8 down.
The nature of test [17]: probe aLefty2 binding to arrayed compounds – biochemical, biotinylated probe, 635/667 nm fluorescence, primary screen (AID 1094).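 Also: score merges spot fluorescence near 667 nm with spot signal-to-noise ratio.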 The conditions noted are these: small-molecule microarray, higher = more signal.
Test [18] deals with Noggin (protein binding on small-molecule microarray). Kind of test: small molecules binding Noggin protein – biochemical, 635/667 nm fluorescence, primary screen (AID 1095).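 Also: score merges 667 nm feature fluorescence with signal to noise over triplicate slides.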 The conditions noted are these: 635 nm fluorescence, higher = more signal.
In test [19] the target is Neurogenic locus notch homolog protein 3 (Homo sapiens) (UniProt Q9UM47). Nature of the test: small molecules binding NOTCH3 protein – biochemical, 635/667 nm fluorescence, primary screen (AID 1096). The conditions noted are these: small-molecule microarray, 635 nm fluorescence, higher = more signal.
Sequence of Neurogenic locus notch homolog protein 3 (Homo sapiens) (Q9UM47 whole entry, looked up): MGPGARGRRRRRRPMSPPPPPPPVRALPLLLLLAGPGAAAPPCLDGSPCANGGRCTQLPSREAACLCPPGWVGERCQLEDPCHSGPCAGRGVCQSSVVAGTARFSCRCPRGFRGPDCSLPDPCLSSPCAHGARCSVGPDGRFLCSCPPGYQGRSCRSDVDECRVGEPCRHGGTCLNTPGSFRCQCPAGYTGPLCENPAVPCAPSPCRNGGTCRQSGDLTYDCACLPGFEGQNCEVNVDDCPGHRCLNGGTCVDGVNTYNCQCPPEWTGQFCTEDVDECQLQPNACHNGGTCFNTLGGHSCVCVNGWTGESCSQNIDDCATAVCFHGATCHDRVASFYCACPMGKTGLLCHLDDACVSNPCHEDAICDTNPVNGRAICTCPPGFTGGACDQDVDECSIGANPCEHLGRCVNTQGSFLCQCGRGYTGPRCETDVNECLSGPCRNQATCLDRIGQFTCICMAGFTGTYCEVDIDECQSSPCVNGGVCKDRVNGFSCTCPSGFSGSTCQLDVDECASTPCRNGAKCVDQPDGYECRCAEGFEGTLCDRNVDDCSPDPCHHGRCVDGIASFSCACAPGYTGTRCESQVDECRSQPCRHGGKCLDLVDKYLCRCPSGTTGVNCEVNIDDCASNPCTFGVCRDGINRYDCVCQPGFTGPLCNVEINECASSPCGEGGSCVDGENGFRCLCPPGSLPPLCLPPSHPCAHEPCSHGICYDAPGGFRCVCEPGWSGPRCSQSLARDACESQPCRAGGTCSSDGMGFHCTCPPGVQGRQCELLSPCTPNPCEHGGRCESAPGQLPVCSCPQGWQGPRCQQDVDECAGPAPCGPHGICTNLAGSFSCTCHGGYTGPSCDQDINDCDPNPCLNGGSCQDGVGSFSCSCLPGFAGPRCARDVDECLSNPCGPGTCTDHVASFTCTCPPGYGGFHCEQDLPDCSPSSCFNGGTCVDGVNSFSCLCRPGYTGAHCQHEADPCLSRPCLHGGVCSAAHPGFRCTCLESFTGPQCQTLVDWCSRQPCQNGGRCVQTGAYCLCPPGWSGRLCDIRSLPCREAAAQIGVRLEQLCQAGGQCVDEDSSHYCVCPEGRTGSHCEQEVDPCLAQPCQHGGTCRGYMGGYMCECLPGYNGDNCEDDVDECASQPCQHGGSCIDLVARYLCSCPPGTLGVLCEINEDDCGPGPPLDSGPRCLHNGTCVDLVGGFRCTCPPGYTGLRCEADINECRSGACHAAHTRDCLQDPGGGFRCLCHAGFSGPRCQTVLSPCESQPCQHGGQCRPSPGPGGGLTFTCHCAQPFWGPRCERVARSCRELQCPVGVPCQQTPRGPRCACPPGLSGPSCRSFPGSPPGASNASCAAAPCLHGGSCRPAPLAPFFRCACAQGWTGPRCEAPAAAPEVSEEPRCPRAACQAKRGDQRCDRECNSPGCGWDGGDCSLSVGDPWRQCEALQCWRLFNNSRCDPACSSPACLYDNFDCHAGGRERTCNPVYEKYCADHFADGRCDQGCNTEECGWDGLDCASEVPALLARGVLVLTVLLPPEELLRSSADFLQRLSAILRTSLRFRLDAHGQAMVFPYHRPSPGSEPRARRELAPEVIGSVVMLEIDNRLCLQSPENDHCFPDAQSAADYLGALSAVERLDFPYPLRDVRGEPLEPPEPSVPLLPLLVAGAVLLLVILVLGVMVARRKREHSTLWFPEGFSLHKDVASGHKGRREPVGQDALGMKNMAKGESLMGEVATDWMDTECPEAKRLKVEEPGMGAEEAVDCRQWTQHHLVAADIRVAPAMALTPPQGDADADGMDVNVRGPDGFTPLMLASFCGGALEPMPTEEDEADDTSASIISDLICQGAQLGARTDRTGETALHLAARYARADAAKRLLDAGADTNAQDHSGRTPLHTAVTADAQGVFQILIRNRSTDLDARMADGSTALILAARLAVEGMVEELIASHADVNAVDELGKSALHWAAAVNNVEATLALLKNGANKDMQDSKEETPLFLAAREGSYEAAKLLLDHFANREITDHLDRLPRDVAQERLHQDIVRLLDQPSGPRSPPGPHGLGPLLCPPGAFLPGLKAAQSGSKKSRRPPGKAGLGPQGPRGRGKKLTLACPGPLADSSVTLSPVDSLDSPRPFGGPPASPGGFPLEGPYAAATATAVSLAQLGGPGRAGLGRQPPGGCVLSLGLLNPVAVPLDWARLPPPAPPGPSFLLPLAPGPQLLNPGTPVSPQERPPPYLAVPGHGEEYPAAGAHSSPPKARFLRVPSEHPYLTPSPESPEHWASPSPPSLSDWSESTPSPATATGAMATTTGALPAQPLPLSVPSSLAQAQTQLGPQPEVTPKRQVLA
The nature of test [20]: probe aEGFR binding to arrayed compounds – biochemical, biotinylated probe, 635/667 nm fluorescence, primary screen (AID 1097).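 Also: probe is a biotinylated anti-EGFR antibody binding compounds printed on slides; score combines fluorescence near 667 nm and signal to noise of each spot.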 The conditions noted are these: small-molecule microarray, higher = more signal.

Active and inactive are the calls of the source.

On to `CC(C)CNC(=O)[C@@]1(c2ccc([N+](=O)[O-])cc2)CC(=O)N(C2CCCCC2)[C@@H]1c1ccc(CO)cc1I`, for which the composite z-score was 0.0706 in [1]; 0.148 in test [2]; -0.0728 in [3]; -0.186 in test [4]; 0.421 in [5]; 1.14 in test [6]. The composite z-score in test [7] is 0.734; in test [9] it was -0.126; in test [10], -0.335; in [11], 0.935; in [15] it was 1.98; in test [17], -0.0512. Also, the composite z-score in test [18] was 0.193; in test [19], 0.636; in test [20] it was -0.096. Also, the z-score in [8] is -0.35 (inactive); in test [12] it was -0.579 (inactive); in test [13] it was 0.279 (inactive); in [14], -0.143 (inactive); in test [16], -0.602 (inactive).
Consider `CCOC(=O)C1=CC[C@@H](c2ccc([N+](=O)[O-])cc2)N(S(=O)(=O)c2ccc(C)cc2)[C@H]1c1ccccc1`, for which the composite z-score is -0.298 in test [1]; 0.491 in test [2]; 0.052 in [3]; 0.628 in test [4]; 1.55 in [5]; 0.525 in test [6]. For the same molecule, the composite z-score was 1.4 in test [7]; 0.858 in test [9]; 0.0695 in [10]; 1.54 in [11]; 2.98 in test [15]; 0.0511 in [17]. Further, the composite z-score in [18] stood at 1.02; in test [19], 1.14; in [20], 0.202. The z-score is -2.02 (inactive) in test [8]; 0.792 (inactive) in test [12]; 1.45 (inactive) in [13]; 3.16 (inactive) in test [14]; 0.413 (inactive) in test [16].
Consider `Cc1c(NC(=O)/C(C#N)=C/C=C/c2ccc(N(C)C)cc2)c(=O)n(-c2ccccc2)n1C`, for which the composite z-score in test [1] is -0.266; in test [2] it was 0.297; in test [3], 0.29; in test [4], 0.82; in test [5] it was 1.18; in test [6], 1.49. Also, the composite z-score in test [7] turned out to be 1.17; in test [9], 0.512; in test [10], 0.409; in test [11] it was 1.55; in [15], 2.6; in test [17], 0.647. The composite z-score was found to be 0.586 in [18], 0.739 in [19] and 0.118 in [20]. Moreover, the z-score in test [8] is 3.7 (inactive); in [12], -0.0755 (inactive); in test [13] it was -0.544 (inactive); in test [14], -0.299 (inactive); in [16] it was 0.482 (inactive).
For the molecule `NC(=O)NCC#Cc1ccc2c(c1)[C@]1(C(=O)N2)[C@H](C(=O)Nc2nc3ccccc3s2)[C@H]2C(=O)O[C@H](c3ccccc3)[C@H](c3ccccc3)N2[C@@H]1c1ccc(O)cc1`, the composite z-score in test [1] is 0.187; in test [2], 0.544; in test [3], -0.0415; in test [4], 0.604; in test [5], 0.455; in test [6] it was 0.339. The composite z-score in test [7] is -0.15; in [9], 0.623; in [10] it was 0.142; in test [11] it was 1.41; in test [15], -0.569; in test [17] it was 0.14. Besides, the composite z-score in [18] was 0.614; in [19], 1.05; in test [20], -0.0701. Further, the z-score in test [8] is 1.46 (inactive); in test [12], 3.89 (inactive); in [13], 3.26 (inactive); in [14] it was 7.47 (inactive); in test [16] it was 2.01 (inactive).
For the molecule `C=CCOC(=O)[C@@H]1[C@H]2C(=O)O[C@H](c3ccccc3)[C@H](c3ccccc3)N2[C@H](c2ccc(OCCOC(=O)[C@H]3C[C@H]4C(=O)N[C@@H](CCCCNC(C)=O)C(=O)N4[C@H]3c3cccc(OCCO)c3)cc2)[C@@]12C(=O)Nc1ccc(I)cc12`, the composite z-score in test [1] was -0.0066; in test [2], 0.99; in [3], -0.0718; in test [4] it was 0.404; in test [5], 0.544; in test [6], 0.851. In addition, the composite z-score in [7] was 1.28; in test [9], 0.252; in test [10], 0.0479; in test [11], 1.54; in test [15], 1.78; in test [17], -0.195. The composite z-score was 1.68 in test [18], 1.12 in test [19] and -0.0882 in test [20]. In addition, the z-score in test [8] was 0.49 (inactive); in test [12], 1.71 (inactive); in [13], 1.38 (inactive); in [14], 3.9 (inactive); in [16], 0.136 (inactive).
Regarding `CCCc1cccc(=O)o1`, the composite z-score is -0.218 in test [1]; -0.001 in [2]; -0.112 in [3]; 0.191 in test [4]; 0.168 in test [5]; 0.785 in test [6]. The composite z-score was 1.24 in test [7]; -0.278 in test [9]; 0.155 in test [10]; 0.804 in test [11]; 1.17 in test [15]; -0.0475 in [17]. In addition, the composite z-score in test [18] was found to be 0.614; in test [19], 0.363; in test [20], 0.0276. The z-score in [8] is 0.273 (inactive); in [12], -0.91 (inactive); in test [13], 0.641 (inactive); in test [14], -0.467 (inactive); in test [16], -0.454 (inactive).
On to `CC(C)C[C@@H]1NC(=O)[C@H]2C[C@@H](C(=O)NCCCCCC[N+](C)(C)C)[C@@H](c3cccc(OCCO)c3)N2C1=O`, for which the composite z-score in test [1] was -0.183; in test [2] it was 0.121; in [3], -0.152; in [4] it was -0.214; in [5], -0.356; in test [6], -0.0252. Also, the composite z-score in [7] is 1.34; in test [9], -0.601; in [10], -0.134; in test [11], 1.13; in test [15], 2.49; in [17], -0.166. The composite z-score in [18] turned out to be 1.47; in test [19], 1.07; in test [20], 0.038. Moreover, the z-score in [8] was 4.18 (inactive); in test [12], -1.15 (inactive); in test [13], -0.455 (inactive); in test [14], -0.794 (inactive); in test [16], 0.319 (inactive).
On to `CN1C(=O)C2C=CC(C(O)C3CCCCC3)N(N3CCCCC3)C2C1=O` (stereo not given), for which the composite z-score was -0.0863 in [1]; 1.54 in test [2]; 0.156 in [3]; 0.644 in [4]; 1.52 in test [5]; 1.51 in test [6]. Moreover, the composite z-score in [7] was determined as 1.23; in test [9], 1.01; in test [10], 0.398; in test [11] it was 1.56; in test [15] it was 2.45; in [17], 0.25. Besides, the composite z-score was 0.684 in test [18], 1.07 in test [19] and 0.0939 in [20]. Moreover, the z-score in [8] was 0.573 (inactive); in test [12] it was 0.823 (inactive); in [13], 0.788 (inactive); in test [14] it was 0.884 (inactive); in [16], -0.593 (inactive).
As to `C[C@@H](OCc1ccccc1)C1NC(=O)[C@@]23C(=O)N[C@@H](Cc4ccccc4)C2[C@H](C)[C@@]2(C)O[C@H]2C3/C=C/C/C=C\CNC(=O)CNC1=O` (stereo not given in full), the composite z-score was -0.231 in test [1]; 0.667 in [2]; -0.132 in [3]; 0.25 in test [4]; -1.08 in [5]; -0.366 in test [6]. Besides, the composite z-score in [7] was -0.002; in test [9] it was -0.294; in test [10], -0.134; in [11], -0.615; in test [15] it was 0.621; in [17], -0.145. For the same molecule, the composite z-score in [18] is -0.526; in test [19] it was -0.0955; in test [20] it was -0.24. For the same molecule, the z-score in [8] is -0.0275 (inactive); in test [12], 0.569 (inactive); in test [13], -1.32 (inactive); in [14], -0.929 (inactive); in [16], -0.557 (inactive).
